In the library only some 6.5% were active in any assay of this set; here they are far more common.
PMK inhibit: S. pneumoniae PMK inhibitors, primary screen, biochemical, mevalonate pathway, pilot trial included; purified PMK, PK/LDH-coupled NADH absorbance 340 nm; actives 0.49% (n = 65,000); inhibition, % at 10 µM; phosphomevalonate kinase (Streptococcus pneumoniae D39);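 active = top-ranked compounds by inhibition in the single 10 µM screen, taking a fixed number of the strongest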;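 note: 0% = full reaction with DMSO carrier and 100% = background rate without enzyme reaction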
Spn DPM-DC inh: S. pneumoniae DPM-DC inhibitors, primary screen, biochemical, PK/LDH-coupled NADH fluorescence | diphosphomevalonate decarboxylase (Streptococcus pneumoniae D39) | purified DPM-DC | calls only at 10 µM | actives 0.49% (n = 65,000);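 active = the 320 compounds with the highest percent inhibition in the single-dose primary screen, excluding strongly autofluorescent ones, cut at about 32% in these data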;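 note: kinetic rate of NADH fluorescence loss reporting ADP formed by the decarboxylase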
NADH enzymes: inhibitors of PK/LDH coupling enzymes, profiling panel, artefact control, biochemical, MLSMR library | coupled PK/LDH NADH assays, four targets | IC50, µM (titrated, usually from 10 µM), without a hit: at the highest dose inhibition | actives 0.02% (n = 65,000);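 active = single-dose screening hits from any of four coupled enzyme assays that gave an IC50 when retested across doses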;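 note: the DPM-DC format reads NADH fluorescence rather than 340 nm absorbance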
Fluor 339 460: intrinsic fluorescence of library compounds, ex339/em460 – biochemical, MLSMR library, data from DPM-DC assay, artefact control, profiling panel; compound autofluorescence, ex339/em460 nm, NADH buffer; active compounds read high; 1 = no-compound wells, NADH background; AID 709, 2007; actives 5.5% (n = 65,000); fluorescence fold increase at 10 µM;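 active = at 10 µM, mean starting fluorescence two-fold or more over control wells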;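 note: signal is the first read of a kinetic run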
MK inhibit: S. pneumoniae MK inhibitors, primary screen, biochemical, PK/LDH-coupled NADH absorbance; purified MK, PK/LDH-coupled NADH absorbance 340 nm; inhibition, % at 10 µM; AID 555, 2006; mevalonate kinase [Streptococcus pneumoniae D39]; actives 0.48% (n = 65,000);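 active = ranked among the strongest by inhibition in the single 10 µM screen, a fixed top-ranked set picked for dose follow-up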
Abs 340nm: compound light absorbance at 340 nm, profiling panel, artefact control, biochemical, MLSMR library, data from PS, PMK, MK assays; compound absorbance at 340 nm, fold over control; 65,000 tested, under 10 active; fold change at 10 µM;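 active = at 10 µM dose, initial 340 nm absorbance at least 2 fold that of control wells; inactive = change under 2 fold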;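 note: initial absorbance extrapolated from kinetic A340 decline of NADH oxidation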
An asterisk follows results filed as active; i = inactive; . = no result given; + = active, no number.

SMILES | PMK inhibit | Spn DPM-DC inh | NADH enzymes | Fluor 339 460 | MK inhibit | Abs 340nm
CSCC[C@H](NC(=O)OC(C)(C)C)c1nnc(SCC=C(C)C)o1 | 12.0 | i | 8.0% | 1.11 | 13.0 | 0.99
Cc1cc(C)n(-c2nc(NCCO)c3c4c(sc3n2)CCCC4)n1 | 9.0 | i | 4.0% | 1.65 | 2.0 | 1.07
O=C(Cc1ccc(Br)cc1)N1CCCCCC1 | 5.0 | i | 1.0% | 1.09 | 3.0 | 1
O=S(=O)(Nc1ccc2c(c1)OCCO2)c1cnc[nH]1 | 14.0 | i | 12.0% | 1.04 | 23.0 | 0.99
CC(SC1CCCC1)C(=O)NC(C)(C#N)C(C)C (stereo not given) | 18.0 | i | 6.0% | 1.02 | 0.0 | 1.01
CCN(CCO)Cc1cc(=O)oc2c(C)c(C)ccc12 | 0.0 | i | 1.0% | 1.18 | 4.0 | 1.08
CCOC(=O)C1=C(C)NC(=O)NC1/C(C)=C/c1ccccc1 (stereo not given) | 38.0* | i | 14.0% | 1.13 | 0.0 | 1.04
COCCn1c(SCc2ccc(C(=O)OC)o2)nc2cc(Cl)ccc2c1=O | 16.0 | i | 6.0% | 1.08 | 0.0 | 1.01
Cc1cc(=O)oc(C)c1C(=O)n1nc(C)c2c1C[C@@H]1[C@H]2C1(C)C | 10.0 | i | 4.0% | 1.08 | 0.0 | 1.03
CCOC(=O)c1cc(C)n(-c2ccc(OC)c(OC)c2)c1C | 0.0 | i | 2.0% | 1.08 | 6.0 | 1.01
CC1(C)NC(=O)N(CNc2cc(Cl)ccc2Cl)C1=O | 15.0 | i | 3.0% | 1.05 | 6.0 | 0.99
COc1cc(CCC(=O)N2CCN(S(=O)(=O)c3ccc(C)c(C)c3)CC2)cc(OC)c1OC | 18.0 | i | 6.0% | 1.04 | 0.0 | 0.99
CCN(CC)C(=O)C1CCCN(Cc2ccc(N(C)C)cc2)C1 (stereo not given) | 0.0 | i | 6.0% | 1.02 | 50.0* | 1
c1coc(CNc2ncnc3sc4c(c23)CCCCC4)c1 | 16.0 | i | 7.0% | 1.02 | 4.0 | 1.01
COC(=O)c1ccc(Nc2cc(C)nc(-c3ccccc3O)n2)cc1 | 92.0 | + | 79.0% | 1.77 | 81.0* | 1.13
O=C(NCc1n[nH]c(=S)n1-c1ccccc1)c1ccco1 | 9.0 | i | 17.0% | 1.11 | 41.0* | 1.02
COC(=O)Nc1c(-c2ccccc2)nc2ccccn12 | 0.0 | . | 2.0% | 2.1* | 3.0 | 1.06
COc1ccc(-c2noc(CSc3nc(N)c(-c4ccccc4)c(=O)[nH]3)n2)cc1 | 3.0 | i | 4.0% | 1.12 | 9.0 | 1.02
Cc1ccc2[nH]c3c(c2c1)CCC3=O | 9.0 | . | 8.0% | 3.73* | 7.0 | 1
COc1cc(C(=O)OCC(=O)c2cc(C)n(C)c2C)cc(NC(=O)c2ccco2)c1OC | 10.0 | i | 11.0% | 2.94* | 0.0 | 1.05
CCC1CCCCN1C(=O)Cn1c(C(=O)OC)cc2ccsc21 (stereo not given) | 6.0 | i | 4.0% | 1.11 | 7.0 | 1.01
O=S(=O)(NC1CCCCC1)c1ccc(Br)cc1 | 13.0 | i | 8.0% | 1.06 | 10.0 | 1.01
CC(NC(=O)c1ccccc1O)c1ccccc1 (stereo not given) | 0.0 | . | 3.0% | 2.22* | 5.0 | 1.07
Cc1c(C(C)O)nnn1-c1nonc1N (stereo not given) | 13.0 | i | 9.0% | 1.01 | 9.0 | 0.97
CCOc1ccc(OCc2ccc(C(=O)OCc3ccccn3)o2)cc1 | 7.0 | i | 9.0% | 0.89 | 7.0 | 1
SMILES | PMK inhibit | Spn DPM-DC inh | NADH enzymes | Fluor 339 460 | MK inhibit | Abs 340nm
O=C(Nc1c(-c2ccccc2)nc2sccn12)c1ccccc1 | 40.0* | i | 18.0% | 1.07 | 15.0 | 1.03
Cc1ccc(C(c2nnnn2CC2CCCO2)N2CCN(C(=O)c3ccco3)CC2)cc1 (stereo not given) | 32.0* | i | 15.0% | 0.83 | 0.0 | 0.97
Nc1cc(C(=O)O)ccc1Nc1ccccc1 | 10.0 | + | 10.0% | 1.79 | 5.0 | 1.04
CCN(CC)CCCN1C(=O)C(=O)/C(=C(/O)c2ccccc2)C1c1ccccn1 (stereo not given) | 7.0 | i | 2.0% | 1.01 | 0.0 | 1
COc1ccc2nc(NCCCNC(=O)c3cc(OC)c(OC)c(OC)c3)c(C#N)cc2c1 | 17.0 | . | 9.0% | 3.1* | 0.0 | 1.02
COc1ccc(N2C(=O)C3CCCN3C2c2ccccc2)cc1 (stereo not given) | 13.0 | i | 5.0% | 1.1 | 3.0 | 1.05
CCc1sc(C(=O)NC2CCN(C)CC2)cc1Br | 0.0 | i | 3.0% | 1.14 | 7.0 | 1
CCOC(=O)COc1ccc2cc(C(=O)OCC)c(=O)oc2c1 | 5.0 | . | 5.0% | 2.34* | 4.0 | 1.12
OCCNc1nc(-c2ccccc2)c2ccccc2n1 | 12.0 | . | 8.0% | 2.38* | 3.0 | 1.03
CCCOC(=O)c1cc(=O)[nH]c2ccccc12 | 11.0 | i | 6.0% | 2.3* | 0.0 | 1.03
COc1ccccc1-c1nc(C#N)c(NCc2ccc(F)cc2)o1 | 12.0 | . | 12.0% | 3.91* | 12.0 | 1.03
Cc1ccc(-c2nc3cc(N)ccc3o2)cc1 | 5.0 | . | 3.0% | 1.98 | 10.0 | 1.08
Cc1cc2cc(CN(CC3CCCO3)C(=O)c3cnccn3)c(=O)[nH]c2cc1C (stereo not given) | 10.0 | i | 5.0% | 1.14 | 5.0 | 1.01
CN1c2cccc3cccc(c23)N(C)C1(C)C | 18.0 | . | 9.0% | 3.66* | 0.0 | 1.1
CC1CN(C(=O)c2cc3c(s2)CCC3)CC(C)O1 (stereo not given) | 7.0 | i | 3.0% | 1.12 | 1.0 | 1
Cc1ccccc1-c1nnc(-c2ccccc2)o1 | 8.0 | i | 10.0% | 1.06 | 5.0 | 1.03
COc1cccc2c(=O)c3c(cnn3C)n(C)c12 | 0.0 | . | 1.0% | 2.51* | 0.0 | 1
CCOC(=O)c1cc(-c2cc3ccccc3o2)nc2c1c(=O)[nH]c(=O)n2CCOC | 15.0 | . | 9.0% | 5.14* | 2.0 | 1.14
COCCNc1cc(C)nc2c3c(C)cc(C)nc3nn12 | 8.0 | . | 9.0% | 3.83* | 10.0 | 1.01
c1csc(-c2nnsc2-c2nc3ccccc3[nH]2)c1 | 8.0 | i | 3.0% | 1.22 | 2.0 | 1.03

Bioassay records from PubChem BioAssay.
